# High-throughput results (PubChem BioAssay)
# TSHR antag – human thyrotropin receptor antagonism | TSHR-expressing cells, TSH-stimulated cAMP HTRF, 2 h; active compounds read low | activity change, negative = inhibition, % at 11.5 µM | 0.2% of 330,000 active | AID 504810;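 active = activity change below a set negative limit, meaning inhibition stronger than a set level, cut at about -70% in these data; inconclusive = activity change between two set negative limits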; note: % is set by controls: 0 for no effect and ±100 for the full control effect
#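 TSHR-expressing cells, 200/well, pre-treated with compound, then stimulated with EC80 TSH (4nM final) for 2 hours at 37 deg C. cAMP measured by competitive HTRF: anti-cAMP cryptate antibody in lysis buffer plus cAMP-d2, read after 30 minutes at room temperature.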
# S-ASM inh – human S-ASM enzyme inhibition; 0.006% of 340,000 active; AID 504937; Potency, µM (titrated, usually from 57.5 µM), for inactives: top-dose activity change, negative = inhibition, hits mostly inhibitors; P17405; placental ASM, HMU-PC fluorogenic substrate, 60 min; note: potency is the fitted concentration of half-maximal effect
#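 Fluorogenic HMU-PC substrate (9 uM final) is turned over by placental ASM in 60 min at 37 C after a 10 min compound preincubation. Reaction ended by alkaline stop (pH 10), with fluorescence read at 386/447 nm.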
# Anesthetic bind – binds horse apoferritin like a general anesthetic. 0.074% of 350,000 active. AID 485281. apoferritin/1-aminoanthracene competitive binding, fluorescence. P02791. Potency, µM (series often up to 77.5 µM), without a hit: at the top dose activity change, negative = displacement, actives largely listed as inhibitors; note: potency is the fitted concentration of half-maximal effect; % is set by controls: 0 for no effect and ±100 for the full control effect; nearly all actives have a fitted effect of over 20% in size
#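 Horse-spleen apoferritin (10 uM) in 50% saturated 1-aminoanthracene in PBS was incubated 10 min at room temperature with compound. Fluorescence (ex 380, em 535 nm) was normalized to free and bound 1-AMA, with concentration-response fitted by a four-parameter Hill equation.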
# BRCA1 expr act – activators of BRCA1 expression; MCF7-BRCA1-FFLuc reporter, luminescence, 48 h; response scale: scaled: vehicle 0%, 10 µM genistein 100%; Potency, µM (highest dose often 46.1 µM), inactives show at the top dose activation, most hits filed as activators; 1.1% of 380,000 active; AID 624202; note: potency is the fitted concentration of half-maximal effect; nearly all actives have a fitted effect of over 80% in size
#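 MCF7 cells carrying a BRCA1-firefly luciferase reporter (2000 cells/well, phenol-red free MEM) were attached for 2 h at 37 °C, then given compounds for 48 h. Luminescence was read 15 min after luciferase reagent; activity normalized to genistein (10 microM) and DMSO.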
# PTAP TSG101 blk – blocks PTAP/TSG101 interaction to inhibit HIV-1 budding; Fluorescence polarization, FITC-PTAP peptide / Tsg101 binding; Q99816; 340,000 tested, under 10 active; AID 493005; Potency, µM (series often up to 115 µM), for the others: at the top dose activity change, negative = inhibition, usual class: inhibitors; active = well fitted inhibition curve with a large enough effect in the main read-out, with a control signal flat, not every such curve was filed as active; inconclusive = small, poorly fitted or top-dose-only effect, or effect the other way, or a change in a side signal; inactive = no such curve, though single readings can be large or run the other way; note: potency is the fitted concentration of half-maximal effect; % of control where 0% means no effect
# Target sequence (Q99816 whole entry, looked up): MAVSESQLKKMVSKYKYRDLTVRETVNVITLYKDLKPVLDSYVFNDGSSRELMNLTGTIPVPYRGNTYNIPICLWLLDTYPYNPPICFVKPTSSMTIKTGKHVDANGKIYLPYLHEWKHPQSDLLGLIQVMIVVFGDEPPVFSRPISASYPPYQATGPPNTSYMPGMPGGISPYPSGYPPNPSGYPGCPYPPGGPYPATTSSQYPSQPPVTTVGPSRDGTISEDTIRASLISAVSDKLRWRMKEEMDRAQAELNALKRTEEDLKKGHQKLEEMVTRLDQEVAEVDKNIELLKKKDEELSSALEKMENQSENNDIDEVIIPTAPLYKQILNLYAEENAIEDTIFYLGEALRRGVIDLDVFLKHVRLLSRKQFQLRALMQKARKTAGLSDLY
#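 Fluorescence anisotropy tracks displacement of a FITC-tagged PTAP peptide (50 nM) from the Tsg101 binding domain (10 uM), following a 20 min room-temperature incubation at pH 7.5.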
# * hit, by the source's call; ? = inconclusive; / = no result shown; [ ] = dose if it differs, or a comment. In the library only some 1.2% were active in any assay of this set; here they are far more common. Unless noted, calls come from the whole dose curve; as a rule, active = well fitted curve in the direction sought with a large enough effect; inconclusive = small, poorly fitted or top-dose-only effect, or another doubt; inactive = no such curve, though single readings can be large; an effect the other way counts as inactive or inconclusive.
SMILES,TSHR antag,S-ASM inh,Anesthetic bind,BRCA1 expr act,PTAP TSG101 blk
Cc1ccc(-c2cc(-c3ccc(C)cc3)[n+](-c3ccccc3)c(-c3ccc(C)cc3)c2)cc1,?,-3%,/,-21%,0%
CC(C)(C)C(=O)c1cn(CC(=O)NCc2ccco2)c2ccccc12,5,-2%,-13%,5.6µM*,-7%
CCCCN=C[C@]12CCC(O)CC1(O)CCC1[C@@H]2CC[C@]2(C)[C@H](C3C=CC(=O)O3)CCC12O (stereo partly drawn),-70*,4%,5%,-89%,0%
Cc1nc2ccc(P(=O)(O)O)cc2s1,-2,/,-1%,/,/
C[C@@H]1O[C@H](O[C@@H]2CC[C@@]3(C=O)[C@H]4CC[C@@]5(C)[C@@H](C6=CC(=O)OC6)CC[C@@]5(O)[C@@H]4CC[C@]3(O)C2)C[C@H](O)[C@@H]1O,/,/,35%[29.3 µM],/,/
